Experimental data reported in PubChem BioAssay AID748 (Sanford-Burnham Center for Chemical Genomics, 2007).
Among all 96,000 compounds or so, about 100 (0.1%) were called active.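 How the source made its calls: active means displacement above 50% at 20 µM plus a fluorescence interference ratio under 1.5; inactive means the rest.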 The sample as a whole holds a higher share of actives than the screen did. Results with a measured potency or affinity are listed apart.

Target: Bcl-2-like protein 10 (Homo sapiens) (UniProt Q9HD36)
Test: displacers of TR3 peptide from Bcl-B, primary screen, selectivity assay for Bfl-1 inhibitor project, biochemical, fluorescence polarization, FITC-TR3 peptide (AID 748);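 further: plate controls were wells without compound for no effect and wells lacking Bcl-B protein for full effect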
Settings: FP displacement of FITC-TR3 peptide from Bcl-B; at 20 µM; stronger effect = higher value

displacement, inactive:
O=c1c2cc(N3CCOCC3)ccc2[nH]c(=S)n1CCCN1CCCCC1 10.5%
CCN1CCN(c2cc(C)c3cc(NC(=O)c4cccnc4Cl)ccc3n2)CC1 25.4%
Cc1nnc(NC(=O)NC(C)N2C(=O)C3C4C=CC(C4)C3C2=O)s1 (stereo unspecified) -30.5%
Cc1ccc(S(=O)(=O)N2CCCCC2)cc1C(=O)Nc1ccc2cn[nH]c2c1 5.9%
O=C(CN1C(=O)C2CC=CCC2C1=O)Nc1nc2ccccc2[nH]1 (stereo unspecified) 7.6%
COc1cccc(NC(=O)c2cnsn2)c1 6.3%
CCN(CC)CCC(=O)NC(C)(C)Cc1ccc(O)cc1 -7.8%
Cc1ccc(S(=O)(=O)NCCC(=O)NC2CCCC2)cc1 2%
CCN1CCc2c(sc3c2c(NCc2ccco2)nc2nnnn23)C1 114%
O=C(COC(=O)c1ccccc1)NCc1ccco1 40.9%
O=C(CN1CCCCC1)Nc1cccc(-n2cnnn2)c1 5.6%
Cc1ccc2c(c1)c1c3n2CCN(C(=O)CN2CCN(C)CC2)C3CCC1 (stereo unspecified) 15.1%
c1coc(-c2nnc3sc(-c4cccs4)nn23)c1 4.7%
CC1(CC(=O)O)SC(=O)NC1=O (stereo unspecified) -6%
Cc1nnc(NC(=O)Cc2cccs2)s1 40.2%
O=C(C1CCCN(Cc2ccncc2)C1)N1CCc2ccccc2C1 (stereo unspecified) -14.9%
Cc1cc(C)cc(OCC(=O)OCC(=O)Nc2ccc(Cl)cn2)c1 -13.6%
C=CCn1c(SCc2cc(=O)n3ccsc3n2)nc2scc(C3CC3)c2c1=O -10.9%
COc1cc2c(cc1OC)CN(C(C)C(=O)Nc1ccc(NC(C)=O)cc1)CC2 (stereo unspecified) 2.9%
COC(=O)Nc1c(C)nn(Cc2ccccc2C)c1C -0.7%
CN(C)S(=O)(=O)N(CC(=O)Nc1cccc(F)c1)c1ccccc1 9.9%
COc1cccc(C=Nc2ccccc2C(=O)Nc2nccs2)c1OC -10.6%
COc1ccccc1-n1nnnc1SCc1cc2c(cc1Br)OCO2 2.6%
Cc1sc2nc(SCc3nc4ccccc4[nH]3)n(Cc3ccco3)c(=O)c2c1C -8.7%
Cc1cccc(NC(=O)CSc2nnc(-c3ccco3)o2)c1C 7.2%
c1ccc(-c2nn3c(Cn4nnc5ccccc54)nnc3s2)cc1 0%
